# Data published in the supplement of paper PMC10849652.
# Targets with a hit are over-represented here; the source holds about 8,800 in all. About 0.5% of all pairs of compound and target were hits.
# Compound: C[C@H](Nc1ncnc2nc[nH]c12)c1cc2cccc(Cl)c2c(=O)n1-c1ccccc1 [duvelisib]
# Assay: log2 fold change, soluble protein after heating vs DMSO (PISA); higher = thermal stabilisation; K562 lysate, 10 uM; active = over 0.2 and 3.5 SD of the protein, either way, in both replicates (recomputed)
# In short: (§1)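 Quantification was by TMTpro 16plex LC-MS/MS with equalised channel sums, applied to the supernatant after 21,000xg for 90 min. Samples were crude K562 extract at 1 mg/mL protein in PBS pH 7.4 with 1 mM MgCl2, treated with 10 μM compound for 30 min, heated for 3 min across 48°C-58°C, pooled and brought to 0.5% NP-40 at 4°C. Values are log-two fold changes in thermal stability relative to solvent controls, from duplicates.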
# Chain of UniProt Q8IZ21 (Q8IZ21 whole entry, looked up): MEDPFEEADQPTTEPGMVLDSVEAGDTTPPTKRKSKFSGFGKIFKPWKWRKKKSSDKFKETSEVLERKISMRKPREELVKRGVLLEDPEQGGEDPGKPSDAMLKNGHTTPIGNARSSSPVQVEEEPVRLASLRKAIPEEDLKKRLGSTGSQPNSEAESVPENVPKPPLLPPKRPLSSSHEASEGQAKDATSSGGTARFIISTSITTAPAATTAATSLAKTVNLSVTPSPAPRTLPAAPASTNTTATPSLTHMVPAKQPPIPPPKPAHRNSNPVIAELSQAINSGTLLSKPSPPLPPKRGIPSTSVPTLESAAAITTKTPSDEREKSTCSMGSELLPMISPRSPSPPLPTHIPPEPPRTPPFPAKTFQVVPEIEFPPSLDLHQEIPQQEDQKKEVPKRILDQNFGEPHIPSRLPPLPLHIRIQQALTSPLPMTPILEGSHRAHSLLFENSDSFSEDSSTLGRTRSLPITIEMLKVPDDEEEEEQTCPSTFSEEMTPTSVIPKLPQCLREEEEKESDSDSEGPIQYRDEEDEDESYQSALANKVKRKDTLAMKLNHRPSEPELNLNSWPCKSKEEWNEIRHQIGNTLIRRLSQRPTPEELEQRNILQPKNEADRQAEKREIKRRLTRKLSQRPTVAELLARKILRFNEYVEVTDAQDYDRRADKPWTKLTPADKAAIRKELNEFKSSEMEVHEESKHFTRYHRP
# Chain of UniProt P48634 (P48634 whole entry, looked up): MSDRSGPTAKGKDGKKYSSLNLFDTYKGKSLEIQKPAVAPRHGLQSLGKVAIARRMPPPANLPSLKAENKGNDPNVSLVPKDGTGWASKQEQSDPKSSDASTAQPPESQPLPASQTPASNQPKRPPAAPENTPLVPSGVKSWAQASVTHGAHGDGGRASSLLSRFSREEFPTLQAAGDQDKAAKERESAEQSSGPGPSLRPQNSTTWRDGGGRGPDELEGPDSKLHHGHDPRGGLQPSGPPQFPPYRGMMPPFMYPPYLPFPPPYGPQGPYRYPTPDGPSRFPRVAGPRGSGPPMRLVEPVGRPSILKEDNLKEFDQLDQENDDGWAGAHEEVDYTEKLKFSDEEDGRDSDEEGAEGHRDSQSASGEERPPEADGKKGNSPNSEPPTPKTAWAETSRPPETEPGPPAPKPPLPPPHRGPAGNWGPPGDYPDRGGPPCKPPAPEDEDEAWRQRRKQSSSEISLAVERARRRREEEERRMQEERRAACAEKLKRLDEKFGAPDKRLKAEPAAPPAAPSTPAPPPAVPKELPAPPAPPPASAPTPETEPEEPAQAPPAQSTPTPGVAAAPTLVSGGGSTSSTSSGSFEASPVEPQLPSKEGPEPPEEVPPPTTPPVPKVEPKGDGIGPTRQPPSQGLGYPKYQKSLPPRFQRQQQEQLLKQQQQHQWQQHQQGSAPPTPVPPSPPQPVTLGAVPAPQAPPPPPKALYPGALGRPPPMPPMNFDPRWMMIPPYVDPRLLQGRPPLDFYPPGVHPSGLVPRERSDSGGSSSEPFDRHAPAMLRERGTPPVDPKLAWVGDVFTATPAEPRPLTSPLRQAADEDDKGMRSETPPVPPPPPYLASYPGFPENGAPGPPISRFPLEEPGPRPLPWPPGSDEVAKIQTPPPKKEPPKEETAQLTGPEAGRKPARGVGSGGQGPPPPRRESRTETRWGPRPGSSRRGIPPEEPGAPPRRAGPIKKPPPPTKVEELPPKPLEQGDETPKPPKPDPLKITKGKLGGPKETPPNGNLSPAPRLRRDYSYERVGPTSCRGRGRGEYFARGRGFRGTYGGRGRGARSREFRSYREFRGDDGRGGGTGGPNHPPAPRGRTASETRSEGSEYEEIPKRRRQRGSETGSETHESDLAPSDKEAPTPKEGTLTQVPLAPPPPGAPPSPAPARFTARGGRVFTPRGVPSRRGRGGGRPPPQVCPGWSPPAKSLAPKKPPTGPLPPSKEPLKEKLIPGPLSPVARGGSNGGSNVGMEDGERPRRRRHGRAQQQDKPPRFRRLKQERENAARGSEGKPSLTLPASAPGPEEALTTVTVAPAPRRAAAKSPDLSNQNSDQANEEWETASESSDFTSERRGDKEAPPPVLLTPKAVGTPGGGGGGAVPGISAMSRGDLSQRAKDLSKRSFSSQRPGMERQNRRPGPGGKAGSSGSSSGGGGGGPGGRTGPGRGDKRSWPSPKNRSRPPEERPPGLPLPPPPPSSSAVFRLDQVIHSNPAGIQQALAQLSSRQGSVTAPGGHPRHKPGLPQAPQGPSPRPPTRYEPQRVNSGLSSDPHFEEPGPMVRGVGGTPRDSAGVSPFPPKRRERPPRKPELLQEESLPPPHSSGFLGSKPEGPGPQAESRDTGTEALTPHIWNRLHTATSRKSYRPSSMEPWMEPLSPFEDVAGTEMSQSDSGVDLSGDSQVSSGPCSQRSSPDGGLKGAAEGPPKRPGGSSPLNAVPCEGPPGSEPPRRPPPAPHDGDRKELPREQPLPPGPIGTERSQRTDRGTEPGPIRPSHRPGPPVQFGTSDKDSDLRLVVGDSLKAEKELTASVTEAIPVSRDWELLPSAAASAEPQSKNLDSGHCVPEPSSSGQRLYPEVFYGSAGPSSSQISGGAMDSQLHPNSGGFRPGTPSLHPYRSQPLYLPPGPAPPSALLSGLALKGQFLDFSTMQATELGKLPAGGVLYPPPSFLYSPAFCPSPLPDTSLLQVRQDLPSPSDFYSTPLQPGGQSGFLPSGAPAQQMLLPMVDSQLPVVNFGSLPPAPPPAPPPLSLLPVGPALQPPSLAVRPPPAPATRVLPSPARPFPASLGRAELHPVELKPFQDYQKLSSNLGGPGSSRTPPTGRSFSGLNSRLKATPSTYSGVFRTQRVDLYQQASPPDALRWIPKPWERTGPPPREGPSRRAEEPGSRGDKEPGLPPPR
# Chain of UniProt Q8NEB9 (Q8NEB9 whole entry, looked up): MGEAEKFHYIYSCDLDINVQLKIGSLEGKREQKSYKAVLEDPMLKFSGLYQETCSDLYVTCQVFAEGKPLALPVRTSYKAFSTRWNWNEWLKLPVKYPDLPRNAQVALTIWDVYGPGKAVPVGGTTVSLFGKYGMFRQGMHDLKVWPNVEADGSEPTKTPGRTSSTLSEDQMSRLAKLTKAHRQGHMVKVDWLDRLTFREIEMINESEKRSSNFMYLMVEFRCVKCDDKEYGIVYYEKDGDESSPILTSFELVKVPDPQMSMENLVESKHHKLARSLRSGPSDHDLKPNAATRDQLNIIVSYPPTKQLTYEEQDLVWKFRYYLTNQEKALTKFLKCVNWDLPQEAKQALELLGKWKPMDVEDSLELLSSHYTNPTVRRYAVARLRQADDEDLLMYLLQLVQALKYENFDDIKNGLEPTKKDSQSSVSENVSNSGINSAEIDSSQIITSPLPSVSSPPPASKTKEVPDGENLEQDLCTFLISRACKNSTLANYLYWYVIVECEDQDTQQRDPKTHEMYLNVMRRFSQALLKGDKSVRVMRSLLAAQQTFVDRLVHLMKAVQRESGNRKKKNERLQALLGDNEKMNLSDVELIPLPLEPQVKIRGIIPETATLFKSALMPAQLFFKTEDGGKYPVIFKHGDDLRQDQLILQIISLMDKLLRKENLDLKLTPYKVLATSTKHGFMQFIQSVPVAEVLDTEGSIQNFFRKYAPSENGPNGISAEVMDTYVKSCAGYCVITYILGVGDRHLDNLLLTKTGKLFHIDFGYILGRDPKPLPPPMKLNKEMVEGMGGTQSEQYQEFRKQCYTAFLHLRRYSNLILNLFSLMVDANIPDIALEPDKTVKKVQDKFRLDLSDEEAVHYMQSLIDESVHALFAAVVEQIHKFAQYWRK
# Chain of UniProt Q5JRX3 (Q5JRX3 whole entry, looked up): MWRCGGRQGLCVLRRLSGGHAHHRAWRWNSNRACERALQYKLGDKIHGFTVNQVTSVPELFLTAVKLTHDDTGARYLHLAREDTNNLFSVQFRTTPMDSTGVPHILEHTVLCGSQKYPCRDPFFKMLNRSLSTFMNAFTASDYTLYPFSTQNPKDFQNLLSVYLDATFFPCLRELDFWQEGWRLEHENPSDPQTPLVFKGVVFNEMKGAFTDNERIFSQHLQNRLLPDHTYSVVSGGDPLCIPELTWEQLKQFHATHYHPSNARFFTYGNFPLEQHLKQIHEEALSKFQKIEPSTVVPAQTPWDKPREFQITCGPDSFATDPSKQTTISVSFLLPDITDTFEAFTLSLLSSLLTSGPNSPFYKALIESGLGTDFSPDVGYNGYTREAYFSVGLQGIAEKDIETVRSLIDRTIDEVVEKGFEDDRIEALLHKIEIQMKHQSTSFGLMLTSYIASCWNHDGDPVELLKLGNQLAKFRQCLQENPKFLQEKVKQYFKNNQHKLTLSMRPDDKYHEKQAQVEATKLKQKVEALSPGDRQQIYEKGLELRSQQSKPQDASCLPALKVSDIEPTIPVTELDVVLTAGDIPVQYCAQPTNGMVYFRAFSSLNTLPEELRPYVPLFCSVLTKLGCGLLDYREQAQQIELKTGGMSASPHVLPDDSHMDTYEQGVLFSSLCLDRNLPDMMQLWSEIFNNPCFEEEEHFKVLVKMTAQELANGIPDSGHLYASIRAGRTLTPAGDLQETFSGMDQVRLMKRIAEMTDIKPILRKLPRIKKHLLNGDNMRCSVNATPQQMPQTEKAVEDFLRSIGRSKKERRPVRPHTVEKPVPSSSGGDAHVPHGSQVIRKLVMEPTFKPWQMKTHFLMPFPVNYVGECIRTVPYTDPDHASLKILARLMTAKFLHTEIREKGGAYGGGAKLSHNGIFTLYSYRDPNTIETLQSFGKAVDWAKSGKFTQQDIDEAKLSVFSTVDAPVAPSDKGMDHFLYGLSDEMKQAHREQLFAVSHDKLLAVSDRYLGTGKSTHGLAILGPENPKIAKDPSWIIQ
# Chain of UniProt Q96S99 (Q96S99 whole entry, looked up): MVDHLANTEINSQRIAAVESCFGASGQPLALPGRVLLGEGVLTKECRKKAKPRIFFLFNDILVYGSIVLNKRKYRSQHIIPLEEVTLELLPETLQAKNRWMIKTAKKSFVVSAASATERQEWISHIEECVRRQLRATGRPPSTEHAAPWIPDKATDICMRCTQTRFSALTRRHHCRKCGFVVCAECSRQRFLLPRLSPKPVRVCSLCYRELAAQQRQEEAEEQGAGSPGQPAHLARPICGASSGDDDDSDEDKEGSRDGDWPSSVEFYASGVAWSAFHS
row,Target,log2 fold change
1,PUS1 (UniProt Q9Y606),0.008 (inactive)
2,PTPN23 (UniProt Q9H3S7),-0.023 (inactive)
3,PDCD6IP (UniProt Q8WUM4),0.004 (inactive)
4,PMS2 (UniProt P54278),0 (inactive)
5,PSTPIP2 (UniProt Q9H939),-0.023 (inactive)
6,PUM1 isoform 3 (UniProt Q14671),-0.003 (inactive)
7,PICALM (UniProt Q13492),0.012 (inactive)
8,PTPN1 (UniProt P18031),-0.007 (inactive)
9,PPP2R5C isoform 5 (UniProt Q13362),0.02 (inactive)
10,POLD3 (UniProt Q15054),-0.033 (inactive)
11,PIP4K2A (UniProt P48426),0.05 (inactive)
12,PDS5A (UniProt Q29RF7),0.023 (inactive)
13,PFN1 (UniProt P07737),0.009 (inactive)
14,PLXNB2 (UniProt O15031),0.031 (inactive)
15,PFAS (UniProt O15067),-0.009 (inactive)
16,PITRM1 isoform 2 (UniProt Q5JRX3),0.029 (inactive)
17,PPP1R8 (UniProt Q12972),-0.035 (inactive)
18,PLEKHF1 (UniProt Q96S99),0.058 (inactive)
19,PRKACB isoform 2 (UniProt P22694),0.024 (inactive)
20,PIP4K2C (UniProt Q8TBX8),0.033 (inactive)

row,Target,log2 fold change
1,PDPK1 (UniProt O15530),-0.039 (inactive)
2,PIK3C3 (UniProt Q8NEB9),0.107 (inactive)
3,PHOSPHO2 (UniProt Q8TCD6),-0.044 (inactive)
4,PFKP (UniProt Q01813),-0.02 (inactive)
5,PHKG2 (UniProt P15735),-0.008 (inactive)
6,PPCDC (UniProt Q96CD2),0.062 (inactive)
7,PDE2A (UniProt O00408),-0.042 (inactive)
8,PRKCB isoform 2 (UniProt P05771),0.033 (inactive)
9,PIP4P2 (UniProt Q8N4L2),0.027 (inactive)
10,PHKA1 (UniProt P46020),-0.044 (inactive)
11,PIK3R2 (UniProt O00459),0.322 (active)
12,PSMB9 (UniProt P28065),0.01 (inactive)
13,PHACTR4 isoform 2 (UniProt Q8IZ21),0 (inactive)
14,PI4K2A (UniProt Q9BTU6),0.054 (inactive)
15,PDE4DIP isoform 4 (UniProt Q5VU43),-0.017 (inactive)
16,PDXDC1 (UniProt Q6P996),0.019 (inactive)
17,PPIL2 (UniProt Q13356),-0.047 (inactive)
18,PRRC2A (UniProt P48634),-0.001 (inactive)
19,PCBP3 (UniProt P57721),-0.014 (inactive)

# Compound: Cc1cc(Nc2cc(CN3CCOCC3)c3nc(C)c(Cc4ccc(Cl)cc4F)n3n2)n[nH]1 [gandotinib]
# Assay: as above
# In short: as §1
row,Target,log2 fold change
1,PUS1 (UniProt Q9Y606),-0.033 (inactive)
2,PTPN23 (UniProt Q9H3S7),-0.031 (inactive)
3,PDCD6IP (UniProt Q8WUM4),-0.012 (inactive)
4,PMS2 (UniProt P54278),-0.064 (inactive)
5,PSTPIP2 (UniProt Q9H939),-0.095 (inactive)
6,PUM1 isoform 3 (UniProt Q14671),-0.151 (inactive)
7,PICALM (UniProt Q13492),0.022 (inactive)
8,PTPN1 (UniProt P18031),-0.055 (inactive)
9,PPP2R5C isoform 5 (UniProt Q13362),-0.08 (inactive)
10,POLD3 (UniProt Q15054),-0.079 (inactive)
11,PIP4K2A (UniProt P48426),0.109 (inactive)
12,PDS5A (UniProt Q29RF7),-0.127 (inactive)
13,PFN1 (UniProt P07737),0.007 (inactive)
14,PLXNB2 (UniProt O15031),-0.046 (inactive)
15,PFAS (UniProt O15067),0.002 (inactive)
16,PITRM1 isoform 2 (UniProt Q5JRX3),0.013 (inactive)
17,PPP1R8 (UniProt Q12972),0.108 (inactive)
18,PLEKHF1 (UniProt Q96S99),0.023 (inactive)
19,PRKACB isoform 2 (UniProt P22694),-0.071 (inactive)
20,PIP4K2C (UniProt Q8TBX8),0.109 (inactive)

row,Target,log2 fold change
1,PDPK1 (UniProt O15530),0.092 (inactive)
2,PIK3C3 (UniProt Q8NEB9),0.272 (active)
3,PHOSPHO2 (UniProt Q8TCD6),-0.009 (inactive)
4,PFKP (UniProt Q01813),-0.034 (inactive)
5,PHKG2 (UniProt P15735),0.061 (inactive)
6,PPCDC (UniProt Q96CD2),0.152 (inactive)
7,PDE2A (UniProt O00408),0.138 (inactive)
8,PRKCB isoform 2 (UniProt P05771),-0.122 (inactive)
9,PIP4P2 (UniProt Q8N4L2),-0.021 (inactive)
10,PHKA1 (UniProt P46020),0.069 (inactive)
11,PIK3R2 (UniProt O00459),0.043 (inactive)
12,PSMB9 (UniProt P28065),0.013 (inactive)
13,PHACTR4 isoform 2 (UniProt Q8IZ21),-0.121 (inactive)
14,PI4K2A (UniProt Q9BTU6),-0.03 (inactive)
15,PDE4DIP isoform 4 (UniProt Q5VU43),0.116 (inactive)
16,PDXDC1 (UniProt Q6P996),0 (inactive)
17,PPIL2 (UniProt Q13356),-0.019 (inactive)
18,PRRC2A (UniProt P48634),0.007 (inactive)
19,PCBP3 (UniProt P57721),0.028 (inactive)
